Measurements from PubChem BioAssay (NCI).
This is part of a sample that, as a whole, favours compounds with a hit. Of some 83,000 tested, about 20% had one in any assay.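 Note: values are percent growth. 100 is the growth of untreated cells, values between 100 and 0 indicate rising inhibition; between -100 and 0 indicates cell death.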 Values without a mark were called inactive. Activity calls are given as the source filed them.

Each molecule was assayed on PC-3 prostate (assay: NCI-60 one-dose screen, 48 h (100 = growth as untreated, 0 = no growth, -100 = all killed)). Settings: 10 µM.
Protocol: Growth inhibition of the PC-3 human tumor cell line is measured as a screen for anti-cancer activity. Cells are grown in 96 well plates and exposed to the test compound for 48 hours. Compounds are tested at a single concentration, which is 10^-5 M for most compounds. The reported endpoint is percent growth (GI% or GIPRCNT), where numbers from 0 - 100% represent growth inhibition, and numbers from -100% - 0 represent cell death. For example, a value of 40 represents 60% growth inhibition. A value of 0 means no net growth occurred over the course of the experiment. A value of -40 indicates 40% of cells at the beginning of the experiment died by the end of the experiment. A value of -100 means all cells are dead at the end of the experiment.
NCI-60 Human Tumor Cell Lines Screen was performed using the standard one-dose NCI protocol, which is described in more detail at https://dtp.cancer.gov/discovery_development/nci-60/default.htm.
Compounds with GIPRCNT values below 10 were considered active. Activity score was based on GIPRCNT using the following formula: […]
Score is 0 for GIPRCNT values of 100 or above, 50 for GIPRCNT values of 0, and 100 for GIPRCNT values of -100.
`Cc1cc(N=C2NC(=O)S/C2=C\c2ccc(F)cc2)n[nH]1` was tested, and the growth was 6.14% (active). In the case of `Fc1ccc(-c2csc(Nc3cccc(Nc4nc(-c5ccc(F)cc5)cs4)c3)n2)cc1`, the growth is reported as 35.2%. For `COc1ccc(C(=O)COc2ccc(NC(=O)Nc3ccc(Cl)c(C(F)(F)F)c3)cc2)cc1`, the growth was 8.96% (active). In the case of `Cn1cc(-c2nnc(N)nc2-c2c[nH]c3ccccc23)c2cc(Br)cnc21`, the growth is reported as 45.7%. `CCn1c(SCC(=O)Nc2ccc(-c3nc4ccccc4[nH]3)cc2)nc2ccccc2c1=O` was tested, and the growth was -80.6% (active). `O=C(Nc1ccc(OCc2ccc(Cl)cc2)cc1)Nc1ccc(Cl)c(C(F)(F)F)c1` was tested, and the growth was -7.44% (active). `Cc1ccc(COc2ccc(NC(=O)Nc3ccc(Cl)c(C(F)(F)F)c3)cc2)cc1` showed a growth of 38.4%. `CC(C)(C)c1cc(/C=C2\S/C(=N/c3ncn[nH]3)NC2=O)cc(C(C)(C)C)c1O` was tested, and the growth was 12.2%. `COc1ccc(C2c3sc4ccc(C)cc4c3Oc3nc(N)nc(N)c32)cc1` (stereo not given) gave a growth of 79.8%. `O=C(Nc1ccc(Oc2ncnc3scc(Nc4n[nH]c(=S)s4)c23)cc1)C1(C(=O)Nc2cccc(C(F)(F)F)c2)CC1` was tested, and the growth was 103%. For `COc1cc(-c2nc3ccc(C)cc3[nH]2)ccc1OCc1nnc(-c2ccccc2Br)o1`, the growth was 56.1%. `C#C[C@]1(O)CC[C@H]2[C@@H]3CC=C4c5sc(Nc6ccc(C(F)(F)F)cn6)nc5CC[C@]4(C)[C@H]3CC[C@@]21C` was tested, and the growth was 1.89% (active). For `COc1ccc2[nH]cc(-c3nc(N)nnc3-c3cn(C)c4ncc(Br)cc34)c2c1`, the growth was 10.5%. For `O=[N+]([O-])c1cccc(-c2nnc3c(/C=C/c4ccccc4O)nc4ccccc4n23)c1`, the growth was 52.2%. With `COc1ccc(Cc2nn(CC(=O)N/N=C/c3ccc([N+](=O)[O-])cc3)c(=O)c3c(C)noc23)cc1` the growth was 69.8%. `CCOc1ccc(/C=N/NC(=O)Cn2nc(Cc3ccc(OC)cc3)c3onc(C)c3c2=O)cc1` showed a growth of 18.3%. `COc1cc2oc(-c3cccc(C(=O)Nc4ccc(Cl)cc4)c3)cc(=O)c2c(OCCNC(=O)[C@@H](N)CO)c1OC` gave a growth of 48.3%. `COc1ccc(C2OC[C@@]3(C)C4CC[C@]5(C)C(CC=C6C7CC(C)(C)CC[C@]7(C(=O)O)CC[C@]65C)[C@@]4(C)C[C@@H](O)[C@@H]3O2)cc1` (stereo not given in full) gave a growth of 49.2%. For `Cn1cc(-c2nc(N)nnc2-c2c[nH]c3ccccc23)c2cc(Br)cnc21`, the growth was 13.3%. Work on `CC1(C)CC(=O)C2=C(C1)N(Cc1ccc(C(=O)O)cc1)C1=C(C(=O)CC(C)(C)C1)C2c1ccc(Cl)cc1` yielded a growth of 109%. For `COc1ccc(NCc2cn(-c3ccc(C(=O)O)cc3)nc2-c2ccc(F)cc2)cc1C(F)(F)F`, the growth was 36.3%. For `O=C(CSc1nc2ccccc2c(=O)n1-c1ccc(Cl)cc1)Nc1ccc(-c2nc3ccc([N+](=O)[O-])cc3[nH]2)cc1`, the growth was -14.9% (active). `CCOC(=O)C1=C(N)N(c2ccc(C)cc2)C2=C(C(=O)CC(C)(C)C2)C1c1ccccc1Br` (stereo not given) was tested, and the growth was 32.4%. With `Cc1cc(N=C2NC(=O)/C(=C/c3cc(C(C)(C)C)c(O)c(C(C)(C)C)c3)S2)n[nH]1` the growth was 10.7%. Molecule `O=C1NC(=S)S/C1=C\c1cn(-c2ccccc2)nc1-c1ccc([N+](=O)[O-])cc1` has a growth of 11.2%. For `O=C(Nc1ccc(OCc2ccc(F)cc2)cc1)Nc1ccc(Cl)c(C(F)(F)F)c1`, the growth was -1.21% (active). `O=C(Nc1ccc(OCC(=O)c2ccc(Cl)cc2)cc1)Nc1ccc(Cl)c(C(F)(F)F)c1` was tested, and the growth was 7.67% (active). In the case of `C#CCOc1cc(N(CC)CC)ccc1C(C(=O)NC(C)(C)C)N(C(=O)C1CCc2cc(F)ccc2O1)c1ccc(F)cc1F` (stereo not given), the growth is reported as 15%. Molecule `COc1ccc(C2c3sc4ccc(C)cc4c3Oc3nc[nH]c(=O)c32)cc1` (stereo not given) has a growth of 74.9%. In the case of `Cc1ccc2c(c1)C(=O)/C(=C/c1ccc([N+](=O)[O-])cc1)S2`, the growth is reported as 94.5%. For `COc1cccc(O)c1/C=C1\SCc2cc3c(OC)cccc3[o+]c21`, the growth was 97.9%. For `O=C1S/C(=C\c2ccc([N+](=O)[O-])cc2)C(=O)N1CCN1CCCCC1`, the growth was 94.3%. `COc1cc(C2CC(c3ccc(Oc4ccc(Cl)cc4)cc3)=NN2c2nc(-c3ccc(Cl)cc3)c(C#N)c(N3CCOCC3)n2)cc(OC)c1OC` (stereo not given) was tested, and the growth was 92%. Molecule `COc1cc(C2CC(c3ccccc3)=Nc3c(N)nc(N)nc3N2)ccc1Oc1nc(NCCO)nc(N2CCOCC2)n1` (stereo not given) has a growth of 101%. For `Cn1cc(-c2cc3nc(-c4c[nH]c5ccccc45)cc(N)n3n2)c2cc(Cl)ccc21`, the growth was -85.3% (active). `O=C1NC2C=CC=CC2/C1=C1/SC(=S)N(C2CC(=O)N(c3ccc(Br)cc3)C2=O)C1=O` (stereo not given) showed a growth of 76.6%. `Cc1ccc2c(c1)C(=O)/C(=C/c1c[nH]c3ccccc13)S2` was tested, and the growth was 23.7%. For `Cc1ccc(S(=O)(=O)N2CCN(S(=O)(=O)c3oc(-c4ccccc4)nc3C#N)CC2)cc1`, the growth was 75%. With `O=C(CSc1nc2ccccc2c(=O)n1-c1ccc(Cl)cc1)Nc1ccc(-c2nc3ccccc3[nH]2)cc1` the growth was -54.2% (active). `O=C(CC(=O)Nc1ccc(Oc2ncnc3scc(Nc4n[nH]c(=S)s4)c23)cc1)Nc1ccc(Cl)cc1` was tested, and the growth was 74%.
